Ten molecules from PubChem BioAssay (NCATS) can be followed below.

Test [1] is described as follows: qHTS Assay for Lipid Storage Modulators (AID 1519; calls by dose curve). Particulars: Drosophila S3 cells, BODIPY lipid droplet/cell ratio, laser cytometry, cells loaded with oleic acid. The procedure, abridged: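 Cells seeded at 5,000 per well were treated with compounds over a concentration series and loaded with oleic acid (400 uM, as added). Lipid droplet fluorescence (488 nm excitation, 500-530 nm channel) was read by laser-scanning cytometry and normalized to 20 uM Triacsin C.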

Test [2] addresses Ubiquitin carboxyl-terminal hydrolase 1 (Homo sapiens) (UniProt O94782). Nature of the test: Inhibitors of USP1/UAF1: Pilot qHTS (AID 504865).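 Further: rhodamine fluorescence freed from ubiquitin-rhodamine substrate followed over time; top concentration of the series differs between compounds; on the % scale 0 is the no-effect control and ±100 the full control effect; nearly all actives have a fitted effect of over 35% in size.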 Particulars: purified USP1/UAF1, Ub-rhodamine cleavage fluorescence; series mostly up to 114 µM. Put shortly:
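Enzyme-free wells gave the negative control, while test wells held 1nM USP1/UAF1 preincubated with compound for 15 min at room temperature. Ub-Rho at 150nM final started the reaction, and fluorescence at 480/540 nm was recorded kinetically.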
On the technique in general: Quantitative high-throughput screening tests each substance at several concentrations.

In test [3] the target is ATP-dependent 6-phosphofructokinase (Trypanosoma brucei brucei) (UniProt O15648). Nature of the test: qHTS Assay to Find Inhibitors of T. brucei phosphofructokinase: hit validation (AID 492961).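 Further: luminescence reports ADP formed as PFK phosphorylates fructose-6-phosphate with ATP; on the % scale 0 is the no-effect control and ±100 the full control effect.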 Particulars: T. brucei PFK, ADP-Glo luminescence; series mostly up to 51.4 µM. Put shortly:
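Measures ADP output of PFK (1.25 nM) at 0.1 mM ATP, 0.5 mM F6P, pH 8.0 TEA buffer with 5 mM MgCl2. No-enzyme wells define full inhibition; uninhibited enzyme wells define zero.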

The nature of test [4]: Cell Viability - LYMP1-002 - Assay at 24 hr (AID 993). Further: on the % scale 0 is the no-effect control and ±100 the full control effect. Particulars: LYMP1-002 lymphoblastoid cells viability; series mostly up to 92.2 µM. Put shortly:
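Human lymphoblastoid LYMP1-002 cells, 2500/well in complete medium, were treated with compounds for 24 h at 37 C; intracellular ATP was read by CellTiter-Glo luminescence. AC50 values came from Hill-equation fits of qHTS concentration-response data.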

Test [5] is described as follows: Cell Viability - LYMP1-002 - Assay at 40 hr (AID 994).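 Further: 0% = DMSO only and full inhibition = 92 µM tetraoctylammonium bromide; nearly all actives have a fitted effect of over 60% in size.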 Particulars: LYMP1-002 lymphoblastoid cell viability; series mostly up to 92.2 µM. Put shortly: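 Human lymphoblastoid cells, 2500/well in complete medium, were preincubated 5 hr at 37 C, then exposed to compounds for 40 hr at 37 C. Intracellular ATP was read by CellTiter-Glo luminescence after 30 min at room temperature; AC50 from Hill-equation fits.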

Test [6] is described as follows: qHTS Assay for Identification of Small Molecule Inducers of Hypoxia Response (AID 2120; active means well fitted curve in the direction sought with a large enough effect in the signal ratio, with a control signal flat, not every such curve was filed as active; the % refers to the signal ratio; further: 0% is about no effect). Particulars: hypoxia response reporter cells, beta-lactamase ratio readout; series mostly up to 104 µM. Put shortly:
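HRE-beta-lactamase reporter in CellSensor HRE-bla ME-180 cells, 2500 cells/well in Opti-MEM with 0.5% dialyzed FBS; compounds tested as titration series, 17 h at 37 degrees C. CCF4 substrate 2.5 h at room temperature; AC50 from 460/530 nm ratio.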

Test [7] deals with Estrogen receptor (Homo sapiens) (UniProt P03372). Nature of the test: qHTS assay for small molecule antagonists of estrogen receptor alpha signaling (AID 588513; active means well fitted curve in the direction sought with a large enough effect in the signal ratio, with a control signal flat, not every such curve was filed as active; the % refers to the signal ratio; further: on the % scale 0 is the no-effect control and ±100 the full control effect). Particulars: ER-alpha-UAS-bla HEK293, beta-lactamase ratio, antagonist mode; series mostly up to 76.9 µM. Put shortly: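 Antagonist-mode qHTS in ER-alpha-UAS-bla HEK 293 cells: compound titration, 0.5nM estradiol for 18 h, CCF4 fluorescence, Hill-derived IC50.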

Test [8] shares this target. The experiment in a line: qHTS assay for small molecule agonists of estrogen receptor alpha signaling (AID 588514; calls by dose curve;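 further: 0% = vehicle only and 100% = reference agonist; nearly all actives have a fitted effect of over 70% in size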). Particulars: ER-alpha-UAS-bla HEK293, beta-lactamase ratio, 18 h, percent of full estradiol response, vehicle zero; series mostly up to 76.8 µM. The procedure, abridged: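 ER-alpha-UAS-bla GripTite HEK 293 cells in medium with 2% charcoal/dextran-treated FBS were treated with compound titrations at 37 C for 18 hrs; beta-lactamase reporter read by CCF4 fluorescence after 2 hrs at RT.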

The target in test [9] is Androgen receptor (Homo sapiens) (UniProt P10275). Nature of the test: qHTS assay for small molecule agonists of androgen receptor signaling (AID 588515; active means well fitted curve in the direction sought with a large enough effect in the signal ratio, with a control signal flat; the % refers to the signal ratio; further: on the % scale 0 is the no-effect control and ±100 the full control effect). Particulars: AR-UAS-bla HEK293, beta-lactamase ratio, agonist 16 h; stronger effect = higher value. Put shortly: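 EC50 and efficacy came from Hill fits of titrations (up to 92 uM) normalized to 30 nM R1881 as 100% and DMSO as 0%. Compound exposure was 16 h at 37 C on AR-UAS-bla HEK293 cells, with a 405/460/530 nm CCF4 fluorescence read.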

Test [10] deals with Glucocorticoid receptor (Homo sapiens) (UniProt P04150). Nature of the test: qHTS assay for small molecule agonists of glucocorticoid receptor signaling (AID 588532; active means well fitted curve in the direction sought with a large enough effect in the signal ratio, with a control signal flat; the % refers to the signal ratio;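 further: 100% = dexamethasone at 0.1 µM and 0% = DMSO only wells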). Particulars: HeLa MMTV-bla, beta-lactamase ratio, agonist, 18 h; stronger effect = higher value; percent of dexamethasone control, DMSO zero. The procedure, abridged: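 Using MMTV-bla HeLa cells in medium with 1% stripped FBS and 25 mM HEPES, compounds were titrated and incubated overnight-length (18 h). Beta-lactamase cleavage of CCF4 was quantified by dual-emission fluorescence.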

Test [11] shares this target. Nature of the test: qHTS assay for small molecule antagonists of glucocorticoid receptor signaling (AID 588533; active means well fitted inhibition curve with a large enough effect in the signal ratio, with a control signal flat, not every such curve was filed as active; the % refers to the signal ratio). Particulars: HeLa MMTV-bla, GRE beta-lactamase ratio, antagonist mode, 18 h; series mostly up to 76.8 µM. The procedure, abridged:
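Antagonist-mode qHTS: compound titrations added to GRE-bla HeLa cells, then dexamethasone 2 nM final; 18 h, 37 C. CCF4 FRET fluorescence normalized to dexamethasone and DMSO; IC50 from Hill fit.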

In test [12] the target is Peroxisome proliferator-activated receptor gamma (Homo sapiens) (UniProt P37231). Nature of the test: qHTS assay for small molecule agonists of peroxisome proliferator-activated receptor gamma signaling (AID 588536; active means well fitted curve in the direction sought with a large enough effect in the signal ratio, with a control signal flat, not every such curve was filed as active; the % refers to the signal ratio;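 further: 0% = DMSO basal wells and 100% = rosiglitazone at 2 µM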). Particulars: HEK293 PPARg-UAS-bla, beta-lactamase ratio, 16 h, percent of rosiglitazone response, DMSO as zero; series mostly up to 76.7 µM. The procedure, abridged:
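PPAR-gamma-UAS-bla HEK293 cells in medium with 1% charcoal/dextran-treated FBS were exposed to compounds for 16 h at 37 C. Beta-lactamase activity was read with CCF4 substrate (405 nm excitation, 460/530 nm emission).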

The target in test [13] is Vitamin D3 receptor (Homo sapiens) (UniProt P11473). The experiment in a line: qHTS assay for small molecule antagonists of vitamin D receptor signaling (AID 588541; calls by dose curve). Particulars: HEK293T VDR-UAS-bla, beta-lactamase ratio, antagonist mode; series mostly up to 76.7 µM. Put shortly:
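Antagonist-mode beta-lactamase reporter assay: HEK293T VDR-UAS-bla cells were exposed to titrated compound alongside 1-alpha,25-dihydroxyvitamin D3 at 3 nM final for 16 h. Values were normalized to the 50 nM agonist control and DMSO basal, with IC50 and efficacy from Hill equation fits.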

For test [14] the target is unchanged. The experiment in a line: qHTS assay for small molecule agonists of vitamin D receptor signaling (AID 588543; calls by dose curve;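 further: 0% = DMSO basal and 100% = reference agonist control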). Particulars: HEK293T VDR-UAS-bla, beta-lactamase ratio, 16 h; series mostly up to 76.8 µM. Put shortly: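 Measured: β-lactamase reporter activity (CCF4, 405 nm excitation, 460/530 nm emission) in HEK293T VDR-UAS-bla cells after 16 h compound exposure at 37 °C. Normalization against 50 nM 1α,25-dihydroxyvitamin D3 and DMSO; Hill-fit EC50.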

Test [15] can be described thus: qHTS assay for small molecule agonists of retinoid X receptor alpha signaling (AID 588544). Particulars: HEK293T RXRa-UAS-bla, beta-lactamase reporter, 18 h; 530 nm emission.
Test [16] addresses alpha-glucosidase (Oryza sativa, rice) (UniProt Q653V4). Nature of the test: Counterscreen for Glucocerebrosidase Inhibitors: qHTS Assay for Rice alpha-Glucosidase at pH 5.0 (AID 997).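 Further: 0% = full activity with enzyme and -100% = basal without enzyme.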 Particulars: rice alpha-glucosidase enzyme activity; series mostly up to 76.9 µM. The procedure, abridged:
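Rice alpha-glucosidase (4 nM final) with 400 uM 4-methylumbelliferyl-alpha-D-glucopyranoside in citrate buffer pH 5.0, 20 min at room temperature, stopped at pH 10; fluorescence 365/440 nm, compounds 0.7 nM–77 uM, AC50 from Hill fits.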

In test [17] the target is DNA dC->dU-editing enzyme APOBEC-3G (Homo sapiens) (UniProt Q9HC16). The experiment in a line: qHTS for inhibitors of Vif-A3G interactions: Validation (AID 588379). Further: 0% is about no effect. Particulars: Vif-A3G protein interaction assay; series mostly up to 46.1 µM. The procedure, abridged:
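HeLa cells stably expressing Vif and A3G-eYFP, 700 cells/well, incubated overnight at 37 deg C, then exposed to compound overnight at 37 deg C. Inhibition of Vif-mediated degradation read as increased yellow fluorescence (Ex 488/Em 500-530) by laser-scanning cytometry.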

Test [18] addresses Androgen receptor (Homo sapiens) (UniProt P10275). Nature of the test: qHTS assay for small molecule antagonists of androgen receptor signaling (AID 588516; active means well fitted curve in the direction sought with a large enough effect in the signal ratio, with a control signal flat, not every such curve was filed as active; the % refers to the signal ratio; further: potency means the concentration at half of the fitted maximal effect). Particulars: AR-UAS-bla HEK293, beta-lactamase ratio, antagonist mode, 16 h; series mostly up to 76.8 µM. The procedure, abridged:
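Compounds tested in titration against 10 nM R1881 in AR-responsive bla reporter HEK 293 cells; CCF4 fluorescence (460/530 nm) after 16 h exposure gave IC50 and efficacy.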

Test [19] in a line: qHTS assay for small molecule antagonists of peroxisome proliferator-activated receptor delta signaling (AID 588535; active means well fitted inhibition curve with a large enough effect in the signal ratio, with a control signal flat, not every such curve was filed as active; the % refers to the signal ratio;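 on max response: cells co-treated with a PPAR-delta agonist as stimulator during compound exposure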). Particulars: HEK293T PPARd-UAS-bla, beta-lactamase FRET ratio, 18 h; 460 nm channel. The procedure, abridged: (§1)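 Cell-based beta-lactamase assay in antagonist mode: 4000 HEK293T PPAR-delta-UAS-bla cells per well, 5 hr preincubation then 18 hr compound incubation at 37 C. IC50 obtained by Hill equation fitting.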

Test [20] concerns the target Peroxisome proliferator-activated receptor delta (Homo sapiens) (UniProt Q03181). The test is described as above. Particulars: HEK293T PPARd-UAS-bla, beta-lactamase FRET ratio, 18 h; series mostly up to 76.7 µM. Put shortly: as §1
Where [21] appears, read: measured here: cell count channel max response.
The mark [22] stands for this setting: measured here: lipid channel max response.

Records with an inconclusive call do not appear. Calls of active or inactive are those of the source. Unless noted, the call rests on the fitted dose curve; in most records, active means well fitted curve in the direction sought with a large enough effect; inconclusive means small, poorly fitted or top-dose-only effect, or another doubt; inactive means no such curve, though single readings can be large; an effect the other way counts as inactive or inconclusive.

Chain of Vitamin D3 receptor (Homo sapiens) (P11473 whole entry, looked up): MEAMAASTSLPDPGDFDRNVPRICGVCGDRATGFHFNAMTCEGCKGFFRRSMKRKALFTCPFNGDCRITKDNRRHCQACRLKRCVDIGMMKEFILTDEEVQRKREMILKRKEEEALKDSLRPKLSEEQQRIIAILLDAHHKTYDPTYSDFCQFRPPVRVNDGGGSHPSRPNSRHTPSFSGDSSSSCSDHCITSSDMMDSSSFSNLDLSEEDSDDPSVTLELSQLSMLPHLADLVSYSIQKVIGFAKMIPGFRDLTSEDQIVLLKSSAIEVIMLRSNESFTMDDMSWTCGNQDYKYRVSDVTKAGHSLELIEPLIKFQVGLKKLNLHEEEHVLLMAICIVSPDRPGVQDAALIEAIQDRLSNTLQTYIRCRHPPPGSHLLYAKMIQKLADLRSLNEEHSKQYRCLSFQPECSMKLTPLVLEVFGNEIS
Chain of Estrogen receptor (Homo sapiens) (P03372 whole entry, looked up): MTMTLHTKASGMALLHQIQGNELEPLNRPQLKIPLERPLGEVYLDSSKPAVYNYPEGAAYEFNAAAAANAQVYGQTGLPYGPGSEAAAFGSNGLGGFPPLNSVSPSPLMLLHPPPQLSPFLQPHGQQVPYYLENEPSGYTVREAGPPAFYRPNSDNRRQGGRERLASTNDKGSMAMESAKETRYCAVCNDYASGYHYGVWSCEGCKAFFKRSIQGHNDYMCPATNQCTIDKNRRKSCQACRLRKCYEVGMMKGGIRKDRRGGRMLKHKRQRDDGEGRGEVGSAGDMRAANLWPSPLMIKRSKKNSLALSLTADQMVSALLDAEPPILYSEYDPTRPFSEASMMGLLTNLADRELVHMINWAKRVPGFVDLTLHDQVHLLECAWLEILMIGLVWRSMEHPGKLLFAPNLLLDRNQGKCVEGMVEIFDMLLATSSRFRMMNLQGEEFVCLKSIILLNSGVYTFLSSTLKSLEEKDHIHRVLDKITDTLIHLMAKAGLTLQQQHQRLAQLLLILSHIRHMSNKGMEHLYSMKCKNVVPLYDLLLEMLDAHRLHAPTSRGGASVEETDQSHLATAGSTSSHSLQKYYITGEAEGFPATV
Chain of Peroxisome proliferator-activated receptor gamma (Homo sapiens) (P37231 whole entry, looked up): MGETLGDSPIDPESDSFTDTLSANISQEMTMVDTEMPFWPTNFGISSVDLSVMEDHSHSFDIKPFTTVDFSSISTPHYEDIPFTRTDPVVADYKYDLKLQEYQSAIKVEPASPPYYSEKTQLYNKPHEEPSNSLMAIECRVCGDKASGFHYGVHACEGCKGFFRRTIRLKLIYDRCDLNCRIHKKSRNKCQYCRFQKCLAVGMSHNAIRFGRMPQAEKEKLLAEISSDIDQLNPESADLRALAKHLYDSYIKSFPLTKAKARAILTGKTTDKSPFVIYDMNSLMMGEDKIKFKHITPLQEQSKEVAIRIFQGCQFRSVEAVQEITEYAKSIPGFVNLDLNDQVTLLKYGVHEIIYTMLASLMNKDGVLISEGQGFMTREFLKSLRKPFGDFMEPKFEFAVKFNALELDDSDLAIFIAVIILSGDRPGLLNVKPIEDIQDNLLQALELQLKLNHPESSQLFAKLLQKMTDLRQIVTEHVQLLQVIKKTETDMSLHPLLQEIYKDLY
Chain of DNA dC->dU-editing enzyme APOBEC-3G (Homo sapiens) (Q9HC16 whole entry, looked up): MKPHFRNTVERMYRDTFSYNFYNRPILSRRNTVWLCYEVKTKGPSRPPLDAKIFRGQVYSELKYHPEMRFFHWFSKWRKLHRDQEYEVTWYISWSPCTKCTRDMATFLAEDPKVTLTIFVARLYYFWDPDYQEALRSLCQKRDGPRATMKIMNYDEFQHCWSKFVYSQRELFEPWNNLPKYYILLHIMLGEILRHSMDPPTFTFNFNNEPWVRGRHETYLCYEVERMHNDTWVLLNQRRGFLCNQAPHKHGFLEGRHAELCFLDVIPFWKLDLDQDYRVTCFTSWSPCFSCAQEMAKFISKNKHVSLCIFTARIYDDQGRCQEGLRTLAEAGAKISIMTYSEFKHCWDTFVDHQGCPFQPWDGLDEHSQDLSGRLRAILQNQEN
Chain of Androgen receptor (Homo sapiens) (P10275 whole entry, looked up): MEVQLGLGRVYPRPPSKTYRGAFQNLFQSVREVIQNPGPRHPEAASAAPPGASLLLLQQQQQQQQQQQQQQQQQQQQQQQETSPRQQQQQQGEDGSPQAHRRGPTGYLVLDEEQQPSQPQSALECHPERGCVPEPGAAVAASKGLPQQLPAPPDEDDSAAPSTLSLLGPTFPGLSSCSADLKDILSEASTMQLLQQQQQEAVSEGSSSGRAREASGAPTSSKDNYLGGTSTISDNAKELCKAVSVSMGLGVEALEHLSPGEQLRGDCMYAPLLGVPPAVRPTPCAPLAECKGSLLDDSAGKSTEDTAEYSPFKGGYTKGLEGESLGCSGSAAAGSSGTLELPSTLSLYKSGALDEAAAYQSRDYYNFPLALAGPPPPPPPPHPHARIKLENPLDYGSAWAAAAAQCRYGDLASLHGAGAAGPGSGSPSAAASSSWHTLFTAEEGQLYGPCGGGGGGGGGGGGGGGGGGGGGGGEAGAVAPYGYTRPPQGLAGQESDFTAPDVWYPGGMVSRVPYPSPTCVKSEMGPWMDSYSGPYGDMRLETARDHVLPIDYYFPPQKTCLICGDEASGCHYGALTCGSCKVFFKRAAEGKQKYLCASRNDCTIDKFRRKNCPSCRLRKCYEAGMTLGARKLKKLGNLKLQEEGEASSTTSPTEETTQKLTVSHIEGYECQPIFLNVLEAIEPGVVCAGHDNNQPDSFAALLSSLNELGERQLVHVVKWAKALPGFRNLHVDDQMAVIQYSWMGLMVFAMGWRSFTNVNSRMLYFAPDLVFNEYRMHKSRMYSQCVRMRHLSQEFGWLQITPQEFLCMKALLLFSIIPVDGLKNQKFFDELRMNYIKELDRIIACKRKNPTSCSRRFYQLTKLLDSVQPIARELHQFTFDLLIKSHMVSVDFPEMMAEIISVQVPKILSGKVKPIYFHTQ
Chain of Ubiquitin carboxyl-terminal hydrolase 1 (Homo sapiens) (O94782 whole entry, looked up): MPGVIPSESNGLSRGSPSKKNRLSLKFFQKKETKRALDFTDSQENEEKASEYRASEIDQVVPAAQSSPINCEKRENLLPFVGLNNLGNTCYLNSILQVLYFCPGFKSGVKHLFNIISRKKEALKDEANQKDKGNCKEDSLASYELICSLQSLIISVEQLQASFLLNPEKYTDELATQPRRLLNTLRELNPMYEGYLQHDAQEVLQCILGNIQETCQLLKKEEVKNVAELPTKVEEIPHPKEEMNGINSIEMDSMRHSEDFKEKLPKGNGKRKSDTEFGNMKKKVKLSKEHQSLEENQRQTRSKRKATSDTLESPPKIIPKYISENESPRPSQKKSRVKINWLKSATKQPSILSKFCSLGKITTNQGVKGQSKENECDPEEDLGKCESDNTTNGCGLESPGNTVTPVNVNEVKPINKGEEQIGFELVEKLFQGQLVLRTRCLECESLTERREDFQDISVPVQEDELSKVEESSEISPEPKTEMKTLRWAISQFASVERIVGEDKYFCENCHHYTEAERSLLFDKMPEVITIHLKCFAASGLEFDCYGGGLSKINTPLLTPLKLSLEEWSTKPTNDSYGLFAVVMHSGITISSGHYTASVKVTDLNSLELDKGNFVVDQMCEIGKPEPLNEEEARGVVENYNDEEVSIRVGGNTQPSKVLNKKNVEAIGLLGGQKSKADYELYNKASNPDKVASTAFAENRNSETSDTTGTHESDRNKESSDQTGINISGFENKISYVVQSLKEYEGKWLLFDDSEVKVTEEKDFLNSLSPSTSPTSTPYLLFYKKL
Chain of Glucocorticoid receptor (Homo sapiens) (P04150 whole entry, looked up): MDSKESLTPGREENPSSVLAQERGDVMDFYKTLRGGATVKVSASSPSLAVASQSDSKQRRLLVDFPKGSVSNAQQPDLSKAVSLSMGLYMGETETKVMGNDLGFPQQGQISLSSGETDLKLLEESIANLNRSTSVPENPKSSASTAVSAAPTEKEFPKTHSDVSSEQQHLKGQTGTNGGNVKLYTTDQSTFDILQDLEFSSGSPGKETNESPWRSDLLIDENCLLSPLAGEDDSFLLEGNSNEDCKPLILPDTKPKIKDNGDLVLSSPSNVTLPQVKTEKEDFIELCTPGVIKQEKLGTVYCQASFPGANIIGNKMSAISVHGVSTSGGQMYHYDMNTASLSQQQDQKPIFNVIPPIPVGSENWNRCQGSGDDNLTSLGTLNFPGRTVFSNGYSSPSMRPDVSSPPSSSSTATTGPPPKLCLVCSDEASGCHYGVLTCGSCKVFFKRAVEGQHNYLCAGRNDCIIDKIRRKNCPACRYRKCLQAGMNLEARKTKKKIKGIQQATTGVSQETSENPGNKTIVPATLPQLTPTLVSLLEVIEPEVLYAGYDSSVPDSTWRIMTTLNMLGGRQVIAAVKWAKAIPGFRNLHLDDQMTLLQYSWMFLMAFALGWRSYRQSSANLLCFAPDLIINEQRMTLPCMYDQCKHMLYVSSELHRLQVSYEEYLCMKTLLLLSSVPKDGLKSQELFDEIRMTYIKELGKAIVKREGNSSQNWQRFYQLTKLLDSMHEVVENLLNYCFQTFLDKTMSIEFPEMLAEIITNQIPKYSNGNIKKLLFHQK
Chain of Peroxisome proliferator-activated receptor delta (Homo sapiens) (Q03181 whole entry, looked up): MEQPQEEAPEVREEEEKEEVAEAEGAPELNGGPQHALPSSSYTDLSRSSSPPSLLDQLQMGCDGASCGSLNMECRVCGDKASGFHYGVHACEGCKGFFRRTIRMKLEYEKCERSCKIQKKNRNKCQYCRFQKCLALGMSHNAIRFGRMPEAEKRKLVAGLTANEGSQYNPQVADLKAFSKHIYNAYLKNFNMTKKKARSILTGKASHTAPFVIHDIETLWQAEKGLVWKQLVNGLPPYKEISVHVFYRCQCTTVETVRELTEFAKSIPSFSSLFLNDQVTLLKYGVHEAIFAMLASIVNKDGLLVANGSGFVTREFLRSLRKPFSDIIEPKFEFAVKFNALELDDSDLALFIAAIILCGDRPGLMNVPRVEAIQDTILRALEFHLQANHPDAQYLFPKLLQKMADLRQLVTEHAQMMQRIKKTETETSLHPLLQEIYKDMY

Turning to `CC(C)C(N)C(=O)OCCOCn1cnc2c(=O)[nH]c(N)nc21` (stereo not given), the activity change, negative = inhibition in test [1] (at 57.5 µM (top of the series)) was 7.31% (inactive). The max response came out at 9.47% in test [1] (setting [21]) and 21.7% in test [1] (setting [22]). Also, in test [2], the molecule was classed as inactive.

As for `CC[C@]1(O)CC2CN(CCc3c([nH]c4ccccc34)[C@@](C(=O)OC)(c3cc4c(cc3OC)N(C)[C@H]3[C@@](O)(C(=O)OC)[C@H](OC(C)=O)[C@]5(CC)C=CCN6CC[C@]43[C@@H]65)C2)C1` (stereo not given in full), in test [3], the molecule was classed as inactive.

Take `CC(=O)O[C@@H]1CC(C)=C2[C@H]1[C@H](C)CC[C@H]2/C=C(\C)C(=O)O`: the call in test [4], in [5], in test [6], in test [7], in test [8] and in [11] was inactive. Besides, the outcome in test [12], in [13] and in test [14] was inactive. In addition, the figures for the activation in test [9] and in test [10] were -3.27% (inactive) and 9.44% (inactive), respectively. Also, the max response in test [15] was found to be 12.6%.

Take `CC(=O)O[C@H]1C(=O)[C@@]2(C)[C@H]([C@H](OC(=O)c3ccccc3)[C@]3(O)C[C@H](OC(=O)[C@H](O)[C@@H](NC(=O)c4ccccc4)c4ccccc4)C(C)=C1C3(C)C)[C@]1(OC(C)=O)CO[C@@H]1C[C@@H]2O`: the molecule was classed as inactive in [16], in [3], in test [2], in test [17], in test [8] and in [14]. In addition, the activation in test [9] was -6.87% (inactive). For the same molecule, in test [18], the Potency was 50.1 nM (active). Besides, the max response in test [15] was -13.7%.

As for `COc1ccc(C[C@H](N)C(=O)N[C@@H]2[C@H](O)[C@H](n3cnc4c(N(C)C)ncnc43)O[C@@H]2CO)cc1`, the call in test [2] was inactive.

Turning to `COc1ccc2c(OC)c3ccoc3nc2c1OC`, the activity change, negative = inhibition in test [1] (at 25.7 µM (top of the series)) is -9.25% (inactive). The max response in test [1] (setting [21]) is 0.385%; in test [1] (setting [22]) it was -6.85%. Moreover, the result in [2] and in test [17] was inactive.

Consider `Nc1nc2c(ncn2[C@@H]2O[C@H](CO)[C@@H](O)[C@H]2O)c(=O)[nH]1`, for which, in test [1] (at 57.5 µM (top of the series)), the activity change, negative = inhibition is -2.55% (inactive). The figures for the max response in test [1] (setting [21]) and in test [1] (setting [22]) were -11.6% and -14.4%, respectively. Also, the outcome in [2] and in test [17] was inactive.

Take `Cc1ccc(N)cc1O`: the call in test [4], in test [5], in test [6], in test [8], in test [11] and in test [20] was inactive. The result in test [12], in test [13] and in [14] was inactive. The Potency result in test [18] was “inactive”. Further, the activation in test [10] was 0.383% (inactive). The figures for the max response in test [19] and in [15] were -0.329% and 6.75%, respectively.

Consider `Nc1ccccc1N`, for which the result in [4], in test [6], in [7], in [11], in test [20] and in test [12] was inactive. Further, the result in [13] and in test [14] was inactive. In test [10], the activation is 10.6% (inactive). In addition, the results for the max response in [19] and in test [15] were -23.4% and 12.1%, respectively.

For the molecule `CC(=O)c1cc2c(cc1O)OC(C)(C)C=C2`, the activity change, negative = inhibition in [1] (at 57.5 µM (top of the series)) was 18.6% (inactive). Also, the figures for the max response in [1] (setting [21]) and in test [1] (setting [22]) were -14.4% and 0.328%, respectively. Moreover, the result in test [2] was inactive.
